Results published in the supplement of paper PMC10849652.
The full data set covers some 7,900 targets. This sample favours those with a hit. About 0.6% of all pairs of compound and target were hits. Unmarked numbers belong to inactive results.

Key:
Experiment in all cases: log2 fold change, soluble protein after heating vs DMSO (PISA); higher = thermal stabilisation; K562 cells, 10 uM, 30 min; active = over 0.2 and 3.5 SD of the protein, either way, in both replicates (recomputed)
bafetinib = compound: Cc1ccc(NC(=O)c2ccc(CN3CC[C@H](N(C)C)C3)c(C(F)(F)F)c2)cc1Nc1nccc(-c2cncnc2)n1 [bafetinib]
How it was run: (§1)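 K562 cells at 2×10^6 cells/mL were exposed to 10 μM compound for 30 min, then aliquots were heated for 3 min across 48°C-58°C, pooled, and extracted in PBS containing 0.5% NP-40 at 4°C. The supernatant after 21,000xg for 90 min was taken as soluble protein and measured by TMTpro 16plex LC-MS/MS with channel sums equalised. Thermal stability is reported relative to control samples, with values from duplicates. Fold changes are given on a log2 scale.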

[1] = compound: Cc1cccc(CC(=O)N2CCc3c2ccc(-c2cn(C)c4ncnc(N)c24)c3F)n1
How it was run: as §1

nilotinib = compound: Cc1cn(-c2cc(NC(=O)c3ccc(C)c(Nc4nccc(-c5cccnc5)n4)c3)cc(C(F)(F)F)c2)cn1 [nilotinib]
How it was run: as §1

[2] = compound: Cc1nc(Nc2n[nH]c3c2CN(C(=O)N[C@H](CN(C)C)c2ccccc2)C3(C)C)c2sccc2n1
How it was run: as §1

dasatinib = compound: Cc1nc(Nc2ncc(C(=O)Nc3c(C)cccc3Cl)s2)cc(N2CCN(CCO)CC2)n1 [dasatinib]
How it was run: as §1

[3] = compound: Cc1ncc(-c2ccnc(Nc3ccc(S(C)(=O)=O)cc3)n2)n1C(C)C
How it was run: as §1

[4] = compound: Cn1cc(-c2ccc3c(c2)CCN3C(=O)Cc2cccc(C(F)(F)F)c2)c2c(N)ncnc21
How it was run: as §1

[5] = compound: Cn1cc(-c2ccc3nnc(C(F)(F)c4ccc5ncccc5c4)n3n2)cn1
How it was run: as §1

tipifarnib = compound: Cn1cncc1[C@@](N)(c1ccc(Cl)cc1)c1ccc2c(c1)c(-c1cccc(Cl)c1)cc(=O)n2C [tipifarnib]
How it was run: as §1

mubritinib = compound: FC(F)(F)c1ccc(/C=C/c2nc(COc3ccc(CCCCn4ccnn4)cc3)co2)cc1 [mubritinib]
How it was run: as §1

Sequence of UniProt Q8WUH2 (Q8WUH2 whole entry, looked up): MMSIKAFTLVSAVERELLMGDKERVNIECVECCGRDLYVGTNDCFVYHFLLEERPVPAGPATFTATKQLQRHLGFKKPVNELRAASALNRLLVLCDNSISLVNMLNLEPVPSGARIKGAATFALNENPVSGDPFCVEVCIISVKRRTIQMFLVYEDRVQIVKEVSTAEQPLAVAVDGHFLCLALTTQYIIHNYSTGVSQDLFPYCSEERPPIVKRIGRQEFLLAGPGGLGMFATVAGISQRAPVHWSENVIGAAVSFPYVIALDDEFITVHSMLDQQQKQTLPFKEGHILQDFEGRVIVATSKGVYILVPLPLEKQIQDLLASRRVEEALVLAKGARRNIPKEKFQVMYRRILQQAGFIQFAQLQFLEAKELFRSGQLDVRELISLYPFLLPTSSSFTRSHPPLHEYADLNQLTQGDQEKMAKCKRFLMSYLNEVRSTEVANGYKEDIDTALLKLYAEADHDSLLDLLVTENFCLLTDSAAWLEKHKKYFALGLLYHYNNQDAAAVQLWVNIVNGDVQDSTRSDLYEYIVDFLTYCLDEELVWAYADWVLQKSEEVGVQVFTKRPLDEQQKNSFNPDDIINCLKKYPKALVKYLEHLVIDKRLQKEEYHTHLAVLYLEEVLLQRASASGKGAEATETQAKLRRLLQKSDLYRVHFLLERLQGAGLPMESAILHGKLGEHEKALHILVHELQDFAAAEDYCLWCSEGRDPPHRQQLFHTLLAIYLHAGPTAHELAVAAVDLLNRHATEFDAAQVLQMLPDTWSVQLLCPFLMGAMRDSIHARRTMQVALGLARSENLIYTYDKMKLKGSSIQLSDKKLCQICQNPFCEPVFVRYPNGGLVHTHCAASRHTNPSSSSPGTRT
Sequence of UniProt Q9Y5X3 (Q9Y5X3 whole entry, looked up): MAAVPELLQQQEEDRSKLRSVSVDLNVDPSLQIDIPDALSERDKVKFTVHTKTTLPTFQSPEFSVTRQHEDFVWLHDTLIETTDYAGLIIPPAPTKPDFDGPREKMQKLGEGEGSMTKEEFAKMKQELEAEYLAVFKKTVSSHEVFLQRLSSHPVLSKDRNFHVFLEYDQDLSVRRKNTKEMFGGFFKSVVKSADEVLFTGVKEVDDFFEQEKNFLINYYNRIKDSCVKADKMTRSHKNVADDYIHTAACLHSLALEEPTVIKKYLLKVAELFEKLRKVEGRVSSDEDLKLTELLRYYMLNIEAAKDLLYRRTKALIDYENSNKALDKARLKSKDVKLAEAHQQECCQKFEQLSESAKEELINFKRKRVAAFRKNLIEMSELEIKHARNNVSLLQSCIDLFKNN
Sequence of UniProt Q9NZD8 (Q9NZD8 whole entry, looked up): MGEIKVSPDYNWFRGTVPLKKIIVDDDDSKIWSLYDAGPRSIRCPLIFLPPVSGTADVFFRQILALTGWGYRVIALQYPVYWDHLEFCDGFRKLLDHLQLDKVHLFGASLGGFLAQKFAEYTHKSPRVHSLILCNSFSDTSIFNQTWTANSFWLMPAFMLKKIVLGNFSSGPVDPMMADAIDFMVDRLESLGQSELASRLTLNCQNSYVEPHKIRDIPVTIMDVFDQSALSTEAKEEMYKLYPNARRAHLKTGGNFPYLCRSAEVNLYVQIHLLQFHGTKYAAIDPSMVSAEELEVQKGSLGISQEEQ
Sequence of UniProt Q16842 (Q16842 whole entry, looked up): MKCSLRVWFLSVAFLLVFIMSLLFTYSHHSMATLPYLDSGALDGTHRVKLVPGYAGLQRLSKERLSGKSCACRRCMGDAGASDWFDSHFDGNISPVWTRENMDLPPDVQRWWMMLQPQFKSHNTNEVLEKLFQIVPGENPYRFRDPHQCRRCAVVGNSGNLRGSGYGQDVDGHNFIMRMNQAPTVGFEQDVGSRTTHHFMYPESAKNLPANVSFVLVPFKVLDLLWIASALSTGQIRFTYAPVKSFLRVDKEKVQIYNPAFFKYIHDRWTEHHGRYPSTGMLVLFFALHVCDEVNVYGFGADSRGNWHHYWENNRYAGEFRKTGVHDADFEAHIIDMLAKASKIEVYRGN
Sequence of UniProt Q969Z0 (Q969Z0 whole entry, looked up): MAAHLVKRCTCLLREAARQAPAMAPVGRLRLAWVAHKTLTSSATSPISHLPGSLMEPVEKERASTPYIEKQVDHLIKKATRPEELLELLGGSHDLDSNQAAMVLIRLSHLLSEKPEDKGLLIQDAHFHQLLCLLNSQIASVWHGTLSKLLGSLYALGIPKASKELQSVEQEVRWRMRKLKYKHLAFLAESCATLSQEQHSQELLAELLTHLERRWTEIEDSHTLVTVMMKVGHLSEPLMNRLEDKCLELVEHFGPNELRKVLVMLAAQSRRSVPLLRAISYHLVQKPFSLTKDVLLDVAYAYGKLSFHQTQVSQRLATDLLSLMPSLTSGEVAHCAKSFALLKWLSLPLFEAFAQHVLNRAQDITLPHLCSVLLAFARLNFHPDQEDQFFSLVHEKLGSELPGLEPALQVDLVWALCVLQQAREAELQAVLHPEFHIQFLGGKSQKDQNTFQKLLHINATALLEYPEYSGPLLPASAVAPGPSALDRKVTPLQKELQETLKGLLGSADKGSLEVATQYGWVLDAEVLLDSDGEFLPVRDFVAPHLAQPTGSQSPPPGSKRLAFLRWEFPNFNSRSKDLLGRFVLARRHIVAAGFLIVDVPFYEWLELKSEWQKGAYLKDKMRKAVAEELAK
Sequence of UniProt Q6XR72 (Q6XR72 whole entry, looked up): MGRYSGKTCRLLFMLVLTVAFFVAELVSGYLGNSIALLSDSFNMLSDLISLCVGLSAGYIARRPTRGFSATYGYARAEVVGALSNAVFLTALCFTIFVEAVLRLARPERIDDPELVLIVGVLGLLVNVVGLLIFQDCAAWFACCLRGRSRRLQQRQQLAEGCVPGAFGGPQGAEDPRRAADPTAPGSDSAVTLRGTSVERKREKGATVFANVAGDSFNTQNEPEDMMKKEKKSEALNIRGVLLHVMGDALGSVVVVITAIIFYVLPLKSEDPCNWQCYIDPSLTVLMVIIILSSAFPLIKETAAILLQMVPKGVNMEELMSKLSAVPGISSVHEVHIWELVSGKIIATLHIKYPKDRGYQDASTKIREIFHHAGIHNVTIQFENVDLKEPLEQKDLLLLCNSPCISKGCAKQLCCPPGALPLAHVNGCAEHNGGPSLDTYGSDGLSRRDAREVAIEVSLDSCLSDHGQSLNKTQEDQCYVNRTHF
Sequence of UniProt O60749 (O60749 whole entry, looked up): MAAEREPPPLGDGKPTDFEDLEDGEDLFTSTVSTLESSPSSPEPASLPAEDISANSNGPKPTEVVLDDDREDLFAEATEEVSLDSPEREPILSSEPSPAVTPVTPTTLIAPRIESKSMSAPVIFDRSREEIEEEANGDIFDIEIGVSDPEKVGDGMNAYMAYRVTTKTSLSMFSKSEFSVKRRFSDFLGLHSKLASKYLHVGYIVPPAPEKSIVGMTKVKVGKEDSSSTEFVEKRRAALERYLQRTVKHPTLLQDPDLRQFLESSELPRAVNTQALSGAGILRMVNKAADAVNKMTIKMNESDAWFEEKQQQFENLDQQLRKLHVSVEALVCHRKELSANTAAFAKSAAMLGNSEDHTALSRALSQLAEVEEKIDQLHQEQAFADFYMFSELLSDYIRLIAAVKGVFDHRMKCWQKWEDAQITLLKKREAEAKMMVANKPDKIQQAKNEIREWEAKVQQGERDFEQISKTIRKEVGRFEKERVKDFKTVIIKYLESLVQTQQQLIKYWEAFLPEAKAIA
Sequence of UniProt Q6P1M0 (Q6P1M0 whole entry, looked up): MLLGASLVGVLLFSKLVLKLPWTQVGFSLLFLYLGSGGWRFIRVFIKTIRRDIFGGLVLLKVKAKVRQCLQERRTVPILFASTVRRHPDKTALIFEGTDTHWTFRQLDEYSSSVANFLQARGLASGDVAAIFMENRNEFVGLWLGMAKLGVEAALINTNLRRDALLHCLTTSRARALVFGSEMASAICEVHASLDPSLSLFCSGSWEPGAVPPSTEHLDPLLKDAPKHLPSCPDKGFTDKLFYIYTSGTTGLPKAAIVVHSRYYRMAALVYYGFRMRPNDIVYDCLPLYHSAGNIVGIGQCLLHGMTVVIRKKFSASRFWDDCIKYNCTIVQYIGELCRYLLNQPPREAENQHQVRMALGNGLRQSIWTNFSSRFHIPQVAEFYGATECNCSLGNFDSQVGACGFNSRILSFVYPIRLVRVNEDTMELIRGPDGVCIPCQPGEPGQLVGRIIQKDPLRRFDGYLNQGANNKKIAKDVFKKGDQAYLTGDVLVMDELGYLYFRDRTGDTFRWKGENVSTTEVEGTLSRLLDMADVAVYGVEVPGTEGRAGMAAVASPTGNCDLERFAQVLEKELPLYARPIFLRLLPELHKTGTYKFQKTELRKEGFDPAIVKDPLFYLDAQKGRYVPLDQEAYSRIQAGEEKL
Sequence of UniProt Q86UE8 (Q86UE8 whole entry, looked up): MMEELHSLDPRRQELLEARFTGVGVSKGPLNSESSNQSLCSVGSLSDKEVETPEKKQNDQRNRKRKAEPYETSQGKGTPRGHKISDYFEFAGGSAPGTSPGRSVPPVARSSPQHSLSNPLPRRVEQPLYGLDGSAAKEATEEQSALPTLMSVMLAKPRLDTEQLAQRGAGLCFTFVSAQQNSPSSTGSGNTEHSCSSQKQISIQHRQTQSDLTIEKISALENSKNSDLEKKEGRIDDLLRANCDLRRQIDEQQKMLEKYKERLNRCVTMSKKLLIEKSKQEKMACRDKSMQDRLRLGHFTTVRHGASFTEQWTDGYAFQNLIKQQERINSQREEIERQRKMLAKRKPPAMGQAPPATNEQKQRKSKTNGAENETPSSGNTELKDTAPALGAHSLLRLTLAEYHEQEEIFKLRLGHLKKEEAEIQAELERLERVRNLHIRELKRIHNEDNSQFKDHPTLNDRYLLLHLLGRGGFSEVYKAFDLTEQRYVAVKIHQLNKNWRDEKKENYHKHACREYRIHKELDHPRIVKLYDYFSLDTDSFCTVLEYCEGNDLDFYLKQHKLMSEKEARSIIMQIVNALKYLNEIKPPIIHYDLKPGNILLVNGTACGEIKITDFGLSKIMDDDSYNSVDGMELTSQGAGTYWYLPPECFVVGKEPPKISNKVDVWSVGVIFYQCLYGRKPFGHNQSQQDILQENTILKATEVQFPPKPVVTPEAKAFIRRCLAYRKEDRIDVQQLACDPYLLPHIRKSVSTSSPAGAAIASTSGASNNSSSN

Row | Target | log2 fold change (bafetinib) | log2 fold change [1] | log2 fold change (nilotinib) | log2 fold change [2] | log2 fold change (dasatinib) | log2 fold change [3] | log2 fold change [4] | log2 fold change [5] | log2 fold change (tipifarnib) | log2 fold change (mubritinib)
1 | SNX5 (UniProt Q9Y5X3) | -0.154 | 0.11 | -0.078 | 0.006 | -0.169 | -0.314 | 0.05 | 0.001 | -0.027 | 0.082
2 | TLK2 isoform 2 (UniProt Q86UE8) | -0.051 | -0.042 | 0.006 | -0.407 (active) | -0.01 | 0.007 | 0.046 | -0.033 | 0.01 | -0.001
3 | SPTBN4 (UniProt Q9H254) | -0.036 | -0.044 | -0.167 | 0.027 | 0.017 | -0.04 | -0.014 | 0.03 | -0.09 | 0.066
4 | SMAP2 (UniProt Q8WU79) | 0.01 | -0.025 | -0.078 | -0.039 | -0.135 | 0.044 | -0.022 | -0.004 | -0.014 | 0.018
5 | SRSF11 (UniProt Q05519) | 0.071 | 0.105 | -0.024 | -1.01 (active) | -0.034 | -0.001 | -0.078 | 0.015 | -0.029 | -0.01
6 | TBC1D10B (UniProt Q4KMP7) | -0.01 | 0.022 | 0.013 | -0.09 | -0.064 | -0.149 | 0.07 | 0 | 0.039 | 0.013
7 | TGFBRAP1 (UniProt Q8WUH2) | -0.05 | 0.482 (active) | -0.122 | -0.125 | -0.153 | 0.091 | -0.151 | -0.16 | 0.032 | 0.053
8 | SPG21 (UniProt Q9NZD8) | 0.158 | -0.129 | -0.173 | -0.06 | -0.087 | 0.171 | 0.022 | 0.027 | -0.115 | -0.042
9 | SUPT16H (UniProt Q9Y5B9) | 0.006 | 0.049 | 0.011 | -0.088 | -0.269 | -0.103 | 0.073 | 0.108 | -0.088 | 0.047
10 | TEX30 (UniProt Q5JUR7) | -0.01 | -0.053 | -0.147 | -0.095 | -0.2 | -0.016 | 0.084 | -0.004 | -0.18 | 0.033
11 | SLC30A10 (UniProt Q6XR72) | -0.019 | -0.148 | 0.029 | -0.061 | 0.016 | 0.043 | 0.078 | -0.026 | 0.067 | -0.007
12 | TBC1D5 isoform 2 (UniProt Q92609) | -0.126 | 0.017 | -0.076 | -0.052 | -0.232 | 0.007 | -0.067 | -0.005 | -0.177 | -0.017
13 | TIPRL (UniProt O75663) | -0.052 | 0.066 | -0.022 | -0.025 | -0.103 | -0.035 | 0.032 | 0.048 | -0.16 | 0.098
14 | TFRC (UniProt P02786) | -0.277 (active) | -0.038 | -0.005 | -0.043 | 0.009 | -0.018 | 0.012 | 0.027 | -0.004 | 0.052
15 | SRCAP (UniProt Q6ZRS2) | -0.057 | -0.001 | 0.072 | 0.152 | -0.038 | -0.007 | -0.061 | 0.037 | 0.083 | 0.05
16 | TBRG4 (UniProt Q969Z0) | -0.137 | -0.035 | -0.027 | -0.291 | -0.513 | 0.006 | 0.095 | 0.003 | -0.317 | -0.277
17 | SP100 isoform 4 (UniProt P23497) | -0.047 | -0.056 | -0.02 | -0.061 | -0.054 | -0.057 | 0.02 | 0.026 | -0.087 | 0.043
18 | SNX2 (UniProt O60749) | -0.153 | 0.088 | -0.168 | 0 | -0.134 | -0.275 | 0.101 | 0.021 | -0.056 | 0.044
19 | STARD3 (UniProt Q14849) | -0.097 | 0.064 | 0.215 | 0.218 | 0.284 | 0.068 | 0.119 | -0.018 | 0.022 | -0.067
20 | TBK1 (UniProt Q9UHD2) | -0.035 | -0.024 | -0.114 | 0.911 (active) | -0.096 | 0.012 | 0.055 | -0.002 | -0.103 | -0.038
21 | SLC7A6OS (UniProt Q96CW6) | -0.062 | 0.15 | -0.019 | -0.035 | 0.004 | -0.031 | 0.026 | -0.13 | 0.06 | 0.058
22 | SRPRB (UniProt Q9Y5M8) | 0.107 | 0.14 | 0.035 | 0.026 | -0.094 | 0.121 | 0.076 | 0.031 | -0.123 | 0.134
23 | SLC25A42 (UniProt Q86VD7) | -0.081 | -0.069 | 0.009 | -0.024 | -0.025 | 0.048 | -0.022 | -0.049 | 0.017 | 0.051
24 | SLC27A4 (UniProt Q6P1M0) | -0.026 | 0.022 | -0.098 | -0.101 | -0.113 | 0.011 | 0.003 | 0.009 | 0.124 | 0.598 (active)
25 | TBC1D24 (UniProt Q9ULP9) | -0.007 | 0.049 | -0.069 | -0.318 (active) | -0.15 | -0.219 | 0.098 | -0.045 | -0.106 | 0.097
26 | STARD3NL (UniProt O95772) | 0.011 | -0.008 | -0.007 | 0.027 | 0.075 | -0.001 | -0.048 | 0.025 | -0.064 | -0.006
27 | ST3GAL2 (UniProt Q16842) | 0.092 | -0.008 | 0.191 | -0.042 | 0.179 | 0.081 | -0.039 | -0.022 | 0.076 | -0.026
28 | SMPD4 isoform 4 (UniProt Q9NXE4) | -0.031 | 0.122 | -0.1 | -0.076 | -0.037 | 0.025 | 0.098 | 0.04 | -0.016 | 0.148
29 | STXBP2 isoform 3 (UniProt Q15833) | 0.088 | 0.096 | -0.099 | -0.147 | -0.131 | -0.014 | 0.073 | 0.086 | -0.086 | 0.164
30 | SRSF9 (UniProt Q13242) | 0.166 | -0.02 | 0.014 | 0.05 | 0.422 | 0.001 | -0.377 | -0.129 | 0.298 | -0.189
